# PubChem BioAssay
# Target: PEG-3 (UniProt Q6IN02)
# Experiment: Peg3 promoter luciferase inhibitors, potency, dose response, cell-based, HeLa, CREF/GAPDH counter-screen panel (AID 624167)
# Details: CREF/GAPDH counter-screens; HeLa PEG-Prom luciferase reporter, overnight, run 2, dose range 1, at 100 µM (top of the series) unless noted
# Chain of PEG-3 (Q6IN02 whole entry, looked up): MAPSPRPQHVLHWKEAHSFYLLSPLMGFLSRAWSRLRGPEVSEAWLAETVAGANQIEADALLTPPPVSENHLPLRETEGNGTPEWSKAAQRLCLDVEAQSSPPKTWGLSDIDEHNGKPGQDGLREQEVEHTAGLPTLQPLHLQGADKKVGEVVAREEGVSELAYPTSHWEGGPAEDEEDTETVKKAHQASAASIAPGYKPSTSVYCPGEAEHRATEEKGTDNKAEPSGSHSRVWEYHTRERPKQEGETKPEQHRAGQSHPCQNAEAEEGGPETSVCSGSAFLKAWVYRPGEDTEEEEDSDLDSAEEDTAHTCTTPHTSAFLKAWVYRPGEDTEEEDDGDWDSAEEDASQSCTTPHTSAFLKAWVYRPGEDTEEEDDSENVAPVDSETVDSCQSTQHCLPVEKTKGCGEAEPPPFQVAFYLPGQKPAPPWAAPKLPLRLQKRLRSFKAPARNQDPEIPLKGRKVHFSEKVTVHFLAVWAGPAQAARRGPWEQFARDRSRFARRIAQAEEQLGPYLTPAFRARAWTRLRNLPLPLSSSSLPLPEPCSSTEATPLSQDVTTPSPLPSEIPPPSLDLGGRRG
row,Compound,inhibition [%]
1,COc1ccc(C2c3ccc4ccccc4c3Oc3ncn(CCCO)c(=N)c32)cc1 (stereo unspecified),101
2,COc1ccc(C[C@H]2CN3C(=NC[C@@H]3Cc3ccc(O)cc3)N2C[C@H](C)NC(=O)c2ccc(C)c(Br)c2)cc1,102
3,COc1ccc(CCn2c(=N)c(C(=O)NC3CCCC3)cc3c(=O)n4cccc(C)c4nc32)cc1,47.1
4,COc1cccc(NC(=O)CN(C)C(=O)c2cccnc2Nc2cccc(C(F)(F)F)c2)c1,102
5,O=C(NC1=C(NC2CCS(=O)(=O)C2)C(=O)c2ccccc2C1=O)c1ccccc1 (stereo unspecified),99.7
6,O=C1c2ccccc2C(=O)C12OC2c1ccc(Cl)cc1Cl (stereo unspecified),102
7,Cc1cc(Br)ccc1NC(=O)CN1C(=O)C2C3CC(c4ccccc4)C(C3)C2C1=O (stereo unspecified),92.1
8,O=Nc1c(O)ccc2cc(S(=O)(=O)O)ccc12,89.5
9,COc1cccc(Nc2nc(C(N)Cc3ccccc3)cs2)n1 (stereo unspecified),99.1
10,COc1ccc(C(O)(CCC(C)C)C(CN2CCOCC2)c2ccccc2)cc1 (stereo unspecified),101
11,COc1cccc(C(=O)O/N=C(\N)c2ccccn2)c1,95.8
12,O=C(NC1CCCCC1)Sc1ccc(Cl)cc1,101
13,CN(C)CCNC(=O)c1sc2nc(-c3ccccc3)cc(C(F)(F)F)c2c1N,102
14,COC(=O)C1=C(C(=O)OC)C(C(=O)OC)C(C(=O)OC)C(C(=O)OC)(C(=O)OC)C(C(=O)OC)=C1C(=O)OC (stereo unspecified),101
15,CC(=O)NC(c1ccc(C)cc1)c1cc(Cl)c2cccnc2c1O (stereo unspecified),89.7
16,Cc1cc(C(=O)CN2C(=O)c3ccccc3S2(=O)=O)c(C)n1C(C)C,94.7
